# Data published in PubChem BioAssay (NCI).
# The panel holds about 83,000 compounds, 20% with a hit somewhere; the sample as a whole holds those more often.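 Percent growth is the endpoint: 0 to 100 indicates growth inhibition (40 means 60% inhibition), 0 means no net growth, and negative values indicate cell death.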 Values without a mark were called inactive. Active and inactive are the calls of the source.
# System: HOP-62 NSCLC
# Test: NCI-60 one-dose screen, 48 h (100 = growth as untreated, 0 = no growth, -100 = all killed)
# Details: 10 µM unless noted
# Experimental: Growth inhibition of the HOP-62 human Non-Small Cell Lung tumor cell line is measured as a screen for anti-cancer activity. Cells are grown in 96 well plates and exposed to the test compound for 48 hours. Compounds are tested at a single concentration, which is 10^-5 M for most compounds. The reported endpoint is percent growth (GI% or GIPRCNT), where numbers from 0 - 100% represent growth inhibition, and numbers from -100% - 0 represent cell death. For example, a value of 40 represents 60% growth inhibition. A value of 0 means no net growth occurred over the course of the experiment. A value of -40 indicates 40% of cells at the beginning of the experiment died by the end of the experiment. A value of -100 means all cells are dead at the end of the experiment.
# NCI-60 Human Tumor Cell Lines Screen was performed using the standard one-dose NCI protocol, which is described in more detail at https://dtp.cancer.gov/discovery_development/nci-60/default.htm.
# Compounds with GIPRCNT values below 10 were considered active. Activity score was based on GIPRCNT using the following formula: […]
# Score is 0 for GIPRCNT values of 100 or above, 50 for GIPRCNT values of 0, and 100 for GIPRCNT values of -100.
row,Structure (SMILES),growth
1,Cc1c2c(cn1Cc1ccccc1)CCc1cn[nH]c1-2,89.1%
2,CN(C)CCOC(=O)Nc1ccc(Cl)cc1,88.4%
3,O=[N+]([O-])c1ccc(-c2cc3c(Nc4ccc(Cl)c(C(F)(F)F)c4)ncnc3s2)cc1,20.8%
4,CC(C)CCC[C@@H](C)[C@H]1CCC2C3=CCn4c(=O)ccc(=O)n4C3CC[C@@]21C (stereo not given in full),-93.3% (active)
5,CNC(=O)c1cc(Oc2ccc3nc(Nc4cc(Cl)cc(Cl)c4)ccc3c2)ccn1,72.1%
6,O=c1[nH]c(NCc2nnnn2-c2ccc(Br)cc2)nc2sc3c(c12)CCCC3,94.1%
7,COc1cc2oc3cc(C)oc(=O)c3c2cc1OC,93.2%
8,COc1ccc(/C=C(\C#N)n2nnc3cc(F)c(F)cc32)c(OC)c1OC,82.9%
9,O=C1/C(=C/c2ccccc2[N+](=O)[O-])COc2ccc(O)c(O)c21,30.3%
10,O=[N+]([O-])c1ccc(-c2cc3c(Nc4ccc(OCc5cccc(Cl)c5)c(Cl)c4)ncnc3s2)cc1,67.7%
11,N#C/C(=C\c1ccc(Br)cc1)n1nnc2cc(Cl)c(Cl)cc21,53.1%
12,NC(=O)CC1(O)C=C(Br)C(=O)C(Br)=C1,108%
13,O=C1Nc2ccccc2SC1C1SC(=S)N(Cc2ccccc2)C1=O (stereo not given),110%
14,CCOC(=O)c1c2c(c(C)n1C)-c1nn(Cc3ccc(OC)cc3)cc1CC2,132%
15,CC(C)c1ccc(C(=O)OC(=O)c2ccc(C(C)C)cc2)cc1,86.2%
16,Cc1ccc(Nc2ccc(Nc3ccc(C)cc3S(=O)(=O)O)c3c2C(=O)c2ccccc2C3=O)c(S(=O)(=O)O)c1,107%
17,N#Cc1c(NC(=O)c2ccccc2I)sc2c1CCCC2,42.2%
18,COc1ccc(/C=N/NC(=O)Cn2c(-c3ccc(S(C)(=O)=O)cc3)nc3cc(Cl)ccc32)cc1,30.5%
19,Cc1cc(C(c2ccccc2)c2ccccc2)ccc1NS(=O)(=O)c1ccccc1,110%
20,CN1CCN(C(=O)[C@]23CCC(C)(C)C[C@@H]2C2=CC[C@@H]4[C@@]5(C)Cc6c([nH]c7ccccc67)C(C)(C)[C@@H]5CC[C@@]4(C)[C@]2(C)CC3)CC1,80%

row,Structure (SMILES),growth
1,COc1cc(C(=O)/C=C/c2c(C(F)(F)F)nc3ccccn23)cc(OC)c1OC,-26.9% (active)
2,CCOC(=O)N1CCc2c(sc3c2C(=O)N[C@H](c2ccc(OC)cc2)N3)C1,68.4%
3,COc1cc(C(=O)/C=C/c2c(-c3ccc(F)cc3)nc3ncccn23)cc(OC)c1OC,68.1%
4,COc1ccc(-c2cc(-c3cc(OC)ccc3OC)[nH]c(=O)c2C#N)cc1,48.1%
5,CC(/C=N/NC(=O)c1cc(-c2ccco2)[nH]n1)=C\c1ccccc1,95.4%
6,CCCCN1CCN(c2ccc3nc(-c4ccc5nc(-c6cc(OC)c(OC)c(OC)c6)[nH]c5c4)[nH]c3c2)CC1,61.4%
7,O=C1CSC(c2ccccc2Cl)N1c1nnc(Cn2cnnc2)o1 (stereo not given),37.3%
8,CN1CCC(=C2c3ccccc3C=Cc3ccccc32)CC1,83.4%
9,N#Cc1c(N)n2c(nc1=Nc1ccc([N+](=O)[O-])cc1)sc1cc(Cl)ccc12,102%
10,CC(C)(C)Nc1c(-c2c3ccccc3cc3ccccc23)nc2ccccn12,65.1%
11,O=C1NC(=S)S/C1=C\N1N=C(c2ccc(Cl)cc2)CC1c1ccc(F)cc1 (stereo not given),103%
12,N#Cc1c(-c2ccccc2)nc(SCC2CO2)nc1N1CCOCC1 (stereo not given),54.3%
13,CCN(CCO)CC(=O)c1cc(Cl)cc(Cl)c1Cl,94.8%
14,COc1cc(CNC(=O)/C=C/C=C/c2ccc3c(c2)OCO3)ccc1OCc1cn(-c2ccc(Cl)c(Cl)c2)nn1,-19.8% (active)
15,C=C(C)[C@@H]1CC[C@@]2(C(=O)O)CC[C@]3(C)C(CCC4[C@@]5(C)CCC(OS(=O)(=O)c6ccccc6)C(C)(C)C5CC[C@]43C)C12 (stereo not given in full),57.4%
16,CCN(CC)CCCNC(=O)c1ccc(N)cc1,98.5%
17,COc1ccc(-c2nc3sc4c(c3c(=O)[nH]2)CCCC4)c2ccccc12,10.4%
18,CN(C)S(=O)(=O)n1cnc([C@@H]2[C@@H]3C(=O)OC[C@@H]3C[C@]23N=CN(Cc2ccccc2)C3=O)c1,95.9%
19,C[C@@H]1CC[C@@H]2[C@@H]1[C@H](OC(=O)/C=C/c1ccccc1)[C@]1(CCCOCCOCCOCCOC(=O)CCCC[C@@H]3SC[C@@H]4NC(=O)N[C@@H]43)C[C@@H](OC(=O)CO)[C@@]2(C)O1,99.3%
20,CCNCCNc1cc(C2CCCC2)c(C#N)c2nc3ccccc3n12,33.9%
